Source: PubChem BioAssay AID1053205 (Broad Institute, 2014)
Results with a measured potency or affinity are listed apart. Results filed as inconclusive are left out. The source made the active and inactive calls.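 The calls were made as follows: active = compounds lowering the FRET ratio whose fitted half-maximal concentration is at most twice their top tested dose; inconclusive = flat partial drop between 30 and 70 percent, or bad fit; inactive = the rest.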

Biological target: Voltage-dependent L-type calcium channel subunit alpha-1D (Homo sapiens) (UniProt Q01668)
Assay: disruptors of CaV1.3 IQ/ICDI domain association – cell-based, HEK293, YFP-IQ/CFP-ICDI FRET, cherry-picks, dose response (AID 1053205);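 also: 0% = median of neutral control wells and -100% = median of positive control wells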
Conditions: HEK293 YFP-IQ/CFP-ICDI FRET ratio, 10 min; series mostly up to 35 µM

Voltage-dependent L-type calcium channel subunit alpha-1D (Homo sapiens), sequence (Q01668 whole entry, looked up, the tested form may be a part): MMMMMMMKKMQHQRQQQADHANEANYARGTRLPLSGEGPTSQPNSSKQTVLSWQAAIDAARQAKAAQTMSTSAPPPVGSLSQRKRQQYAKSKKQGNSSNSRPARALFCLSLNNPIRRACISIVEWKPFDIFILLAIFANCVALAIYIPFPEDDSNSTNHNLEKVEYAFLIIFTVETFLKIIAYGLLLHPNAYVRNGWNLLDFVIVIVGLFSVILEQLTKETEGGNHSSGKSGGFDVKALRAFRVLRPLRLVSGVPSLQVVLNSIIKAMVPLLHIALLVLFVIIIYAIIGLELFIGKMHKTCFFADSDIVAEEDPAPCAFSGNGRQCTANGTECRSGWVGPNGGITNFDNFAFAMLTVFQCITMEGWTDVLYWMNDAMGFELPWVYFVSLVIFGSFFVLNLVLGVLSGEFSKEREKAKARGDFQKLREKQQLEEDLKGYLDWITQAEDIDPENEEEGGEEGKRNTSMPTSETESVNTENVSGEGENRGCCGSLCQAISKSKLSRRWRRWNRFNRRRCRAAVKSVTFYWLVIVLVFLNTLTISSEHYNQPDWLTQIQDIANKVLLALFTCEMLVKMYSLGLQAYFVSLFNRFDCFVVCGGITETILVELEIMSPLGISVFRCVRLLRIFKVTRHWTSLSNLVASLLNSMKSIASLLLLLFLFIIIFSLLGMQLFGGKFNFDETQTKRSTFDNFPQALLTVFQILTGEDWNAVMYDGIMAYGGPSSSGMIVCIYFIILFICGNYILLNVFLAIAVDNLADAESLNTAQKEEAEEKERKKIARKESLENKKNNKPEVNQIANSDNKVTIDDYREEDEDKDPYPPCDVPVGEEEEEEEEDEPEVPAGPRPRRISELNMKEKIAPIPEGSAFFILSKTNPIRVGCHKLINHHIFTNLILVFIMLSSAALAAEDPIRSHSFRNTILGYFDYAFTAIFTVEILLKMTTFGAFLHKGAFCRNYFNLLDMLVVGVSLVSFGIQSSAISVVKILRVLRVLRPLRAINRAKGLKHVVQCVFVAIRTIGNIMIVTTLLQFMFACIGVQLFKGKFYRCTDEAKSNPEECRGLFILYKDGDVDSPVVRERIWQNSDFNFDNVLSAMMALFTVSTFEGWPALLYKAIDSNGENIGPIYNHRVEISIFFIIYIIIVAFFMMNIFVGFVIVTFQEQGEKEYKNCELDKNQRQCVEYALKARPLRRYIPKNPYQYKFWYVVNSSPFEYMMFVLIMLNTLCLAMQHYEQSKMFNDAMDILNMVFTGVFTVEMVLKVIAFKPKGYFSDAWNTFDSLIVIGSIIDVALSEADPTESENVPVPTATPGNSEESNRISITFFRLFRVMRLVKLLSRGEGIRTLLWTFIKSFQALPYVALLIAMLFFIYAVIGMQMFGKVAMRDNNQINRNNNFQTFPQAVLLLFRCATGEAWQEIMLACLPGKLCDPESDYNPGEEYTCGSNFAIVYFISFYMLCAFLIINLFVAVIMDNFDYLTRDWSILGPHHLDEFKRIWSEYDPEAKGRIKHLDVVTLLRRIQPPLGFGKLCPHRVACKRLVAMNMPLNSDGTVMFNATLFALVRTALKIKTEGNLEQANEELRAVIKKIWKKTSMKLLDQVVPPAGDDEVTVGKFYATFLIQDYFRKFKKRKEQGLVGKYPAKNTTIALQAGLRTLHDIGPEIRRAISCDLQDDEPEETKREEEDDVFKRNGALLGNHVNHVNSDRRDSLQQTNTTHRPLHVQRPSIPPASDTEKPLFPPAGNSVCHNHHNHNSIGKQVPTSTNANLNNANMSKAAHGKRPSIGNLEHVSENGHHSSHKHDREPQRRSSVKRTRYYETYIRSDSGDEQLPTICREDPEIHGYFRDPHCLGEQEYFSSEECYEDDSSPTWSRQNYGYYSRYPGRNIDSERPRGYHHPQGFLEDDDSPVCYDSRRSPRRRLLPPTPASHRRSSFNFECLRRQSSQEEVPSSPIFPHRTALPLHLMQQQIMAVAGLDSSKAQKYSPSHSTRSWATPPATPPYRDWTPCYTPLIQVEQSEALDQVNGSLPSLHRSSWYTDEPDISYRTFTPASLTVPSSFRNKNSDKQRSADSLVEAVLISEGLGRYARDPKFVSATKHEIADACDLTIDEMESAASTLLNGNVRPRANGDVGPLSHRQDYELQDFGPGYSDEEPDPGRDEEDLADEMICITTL

outcome, inactive:
CC1CCCCC1NC(=O)CN1C(=O)c2cccc(N)c2C1=O (stereo not drawn), CC(C)CCn1c(CN2CC(C)OC(C)C2)nc2c1c(=O)n(C)c(=O)n2C (stereo not drawn), Cc1ccc2c(c1)N(C(=O)CCC(=O)NCCCN1CCOCC1)CC(C)O2 (stereo not drawn), Clc1cccc(CN2CCN(Cc3nc(CCc4ccccc4)no3)CC2)c1, CCOc1ccc2nc(NCCNC(=O)CC)c(C#N)cc2c1, O=C(c1ccccc1)N1CCN(c2ccc(NCc3ccc4c(c3)OCO4)cc2)CC1, CCCn1c(=N)c(S(=O)(=O)c2ccccc2)cc2c(=O)n3ccccc3nc21, [O-]/[N+](=C/c1ccccc1)c1ccccc1, COC(=O)C1=CN(Cc2ccc(OC)c(OC)c2)C=C(C(=O)OC)C1c1cccc(F)c1, Cc1cc(OC(=O)c2ccccc2Cl)ccc1N1C(=O)CCC1=O, CCOC(=O)c1cc(-c2ccccc2)sc1NC(=O)CSc1nnc(N)s1, Nc1cccc2c1C(=O)N(c1ccccc1)C2=O, Clc1ccccc1C1=CC(c2ccco2)n2ncnc2N1 (stereo not drawn), CC(=O)c1cccc(-c2ccnc3c2CC(C(=O)NCc2ccc(F)c(F)c2)O3)c1 (stereo not drawn), Cc1oc(/N=C/c2ccc(F)cc2)c(C#N)c1C, Cn1nc(-c2ccc(Cl)cc2)c2cc(C(=O)N3CCN(c4ccccc4)CC3)sc21, O=c1[nH]c(=O)c2nc(-c3ccc(Cl)cc3)cnc2[nH]1

FRET change, negative = inhibition, inactive:
CCN1/C(=C/c2sc(-c3ccccc3C)c[n+]2C)Sc2ccccc21 148% [at 8 µM]
